{
  "source": "the supplement of paper PMC11732987",
  "about": "“Enantioselective OTUD7B fragment discovery through chemoproteomics screening and high-throughput optimisation” (Communications Chemistry, 2025)",
  "experiment_in_all_cases": "log2 ratio of Biotin-Ahx-Ub-VS probe labelling (fragment/DMSO); higher = less target engagement (more negative = stronger competition), active = hit call of the paper (q ≤ 0.05, log2 ratio ≤ -1)",
  "settings_in_all_cases": "compound concentration: 200 uM; treatment time: 3 h",
  "key": {"USP19": {"target": "T1, USP19 (UniProt O94966)", "T1 sequence (whole entry)": "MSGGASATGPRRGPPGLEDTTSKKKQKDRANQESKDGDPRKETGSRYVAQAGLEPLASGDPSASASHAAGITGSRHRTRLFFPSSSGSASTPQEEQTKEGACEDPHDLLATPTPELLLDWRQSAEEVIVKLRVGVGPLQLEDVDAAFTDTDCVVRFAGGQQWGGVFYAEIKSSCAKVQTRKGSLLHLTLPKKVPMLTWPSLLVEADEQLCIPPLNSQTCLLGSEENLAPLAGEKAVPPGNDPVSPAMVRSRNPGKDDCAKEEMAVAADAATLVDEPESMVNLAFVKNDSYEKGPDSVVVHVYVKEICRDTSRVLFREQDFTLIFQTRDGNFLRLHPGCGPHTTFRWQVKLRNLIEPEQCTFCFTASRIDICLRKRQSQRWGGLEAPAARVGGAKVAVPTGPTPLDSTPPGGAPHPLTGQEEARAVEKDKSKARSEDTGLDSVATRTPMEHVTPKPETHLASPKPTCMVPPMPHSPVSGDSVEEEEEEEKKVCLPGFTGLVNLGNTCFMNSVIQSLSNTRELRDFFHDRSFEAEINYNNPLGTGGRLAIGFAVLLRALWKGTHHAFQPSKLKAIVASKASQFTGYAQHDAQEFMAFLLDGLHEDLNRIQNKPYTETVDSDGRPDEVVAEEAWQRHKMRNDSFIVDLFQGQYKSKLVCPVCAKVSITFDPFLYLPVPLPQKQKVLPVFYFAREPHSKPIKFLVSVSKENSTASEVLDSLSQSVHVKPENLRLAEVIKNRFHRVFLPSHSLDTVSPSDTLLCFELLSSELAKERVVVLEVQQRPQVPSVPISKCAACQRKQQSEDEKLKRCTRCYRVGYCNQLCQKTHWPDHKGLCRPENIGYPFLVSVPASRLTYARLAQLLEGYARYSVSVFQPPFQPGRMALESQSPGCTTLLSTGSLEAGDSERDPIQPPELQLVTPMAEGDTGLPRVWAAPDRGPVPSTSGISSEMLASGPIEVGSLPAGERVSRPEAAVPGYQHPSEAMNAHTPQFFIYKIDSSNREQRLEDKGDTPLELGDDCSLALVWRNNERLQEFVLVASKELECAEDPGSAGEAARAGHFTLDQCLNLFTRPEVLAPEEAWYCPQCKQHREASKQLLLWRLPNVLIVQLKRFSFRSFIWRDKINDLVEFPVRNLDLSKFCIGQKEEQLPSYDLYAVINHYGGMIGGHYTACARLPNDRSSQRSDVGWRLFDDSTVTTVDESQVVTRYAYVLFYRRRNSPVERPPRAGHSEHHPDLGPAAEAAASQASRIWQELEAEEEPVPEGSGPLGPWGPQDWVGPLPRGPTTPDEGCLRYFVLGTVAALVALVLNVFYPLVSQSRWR", "summary_of_the_method": "(§1)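 The table lists average log2 ratios of fragment over vehicle, from an unpaired t-test on global-median-normalised Spectronaut label-free quantities. Proteins with ≥2 unique peptides were used. Samples were HEK293T lysate (495 µg) treated in triplicate with fragment at 200 µM or vehicle for 3 h, then with Biotin-Ahx-Ub-VS (0.5 µM final) for 1 h, with labelled DUBs NeutrAvidin-enriched and run by diaPASEF LC-MS/MS.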"}, "USP22": {"target": "T2, USP22 (UniProt Q9UPT9)", "T2 sequence (whole entry)": "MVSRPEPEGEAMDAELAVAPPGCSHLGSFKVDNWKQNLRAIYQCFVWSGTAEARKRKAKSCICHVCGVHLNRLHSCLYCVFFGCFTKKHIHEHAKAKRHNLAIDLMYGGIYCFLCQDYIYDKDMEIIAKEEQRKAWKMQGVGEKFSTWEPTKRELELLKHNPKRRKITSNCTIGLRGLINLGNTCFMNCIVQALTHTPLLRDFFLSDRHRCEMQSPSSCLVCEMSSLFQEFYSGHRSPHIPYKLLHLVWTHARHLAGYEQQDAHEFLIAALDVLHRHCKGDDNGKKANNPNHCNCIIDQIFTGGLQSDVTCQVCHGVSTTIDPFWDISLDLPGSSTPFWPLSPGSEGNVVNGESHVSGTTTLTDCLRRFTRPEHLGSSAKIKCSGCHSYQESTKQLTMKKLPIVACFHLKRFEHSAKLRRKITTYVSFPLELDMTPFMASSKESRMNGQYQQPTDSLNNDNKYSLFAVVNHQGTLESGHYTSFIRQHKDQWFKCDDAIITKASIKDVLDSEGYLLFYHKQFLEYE", "summary_of_the_method": "as §1"}, "USP24": {"target": "USP24 (UniProt Q9UPU5)", "sequence (Q9UPU5 whole entry)": "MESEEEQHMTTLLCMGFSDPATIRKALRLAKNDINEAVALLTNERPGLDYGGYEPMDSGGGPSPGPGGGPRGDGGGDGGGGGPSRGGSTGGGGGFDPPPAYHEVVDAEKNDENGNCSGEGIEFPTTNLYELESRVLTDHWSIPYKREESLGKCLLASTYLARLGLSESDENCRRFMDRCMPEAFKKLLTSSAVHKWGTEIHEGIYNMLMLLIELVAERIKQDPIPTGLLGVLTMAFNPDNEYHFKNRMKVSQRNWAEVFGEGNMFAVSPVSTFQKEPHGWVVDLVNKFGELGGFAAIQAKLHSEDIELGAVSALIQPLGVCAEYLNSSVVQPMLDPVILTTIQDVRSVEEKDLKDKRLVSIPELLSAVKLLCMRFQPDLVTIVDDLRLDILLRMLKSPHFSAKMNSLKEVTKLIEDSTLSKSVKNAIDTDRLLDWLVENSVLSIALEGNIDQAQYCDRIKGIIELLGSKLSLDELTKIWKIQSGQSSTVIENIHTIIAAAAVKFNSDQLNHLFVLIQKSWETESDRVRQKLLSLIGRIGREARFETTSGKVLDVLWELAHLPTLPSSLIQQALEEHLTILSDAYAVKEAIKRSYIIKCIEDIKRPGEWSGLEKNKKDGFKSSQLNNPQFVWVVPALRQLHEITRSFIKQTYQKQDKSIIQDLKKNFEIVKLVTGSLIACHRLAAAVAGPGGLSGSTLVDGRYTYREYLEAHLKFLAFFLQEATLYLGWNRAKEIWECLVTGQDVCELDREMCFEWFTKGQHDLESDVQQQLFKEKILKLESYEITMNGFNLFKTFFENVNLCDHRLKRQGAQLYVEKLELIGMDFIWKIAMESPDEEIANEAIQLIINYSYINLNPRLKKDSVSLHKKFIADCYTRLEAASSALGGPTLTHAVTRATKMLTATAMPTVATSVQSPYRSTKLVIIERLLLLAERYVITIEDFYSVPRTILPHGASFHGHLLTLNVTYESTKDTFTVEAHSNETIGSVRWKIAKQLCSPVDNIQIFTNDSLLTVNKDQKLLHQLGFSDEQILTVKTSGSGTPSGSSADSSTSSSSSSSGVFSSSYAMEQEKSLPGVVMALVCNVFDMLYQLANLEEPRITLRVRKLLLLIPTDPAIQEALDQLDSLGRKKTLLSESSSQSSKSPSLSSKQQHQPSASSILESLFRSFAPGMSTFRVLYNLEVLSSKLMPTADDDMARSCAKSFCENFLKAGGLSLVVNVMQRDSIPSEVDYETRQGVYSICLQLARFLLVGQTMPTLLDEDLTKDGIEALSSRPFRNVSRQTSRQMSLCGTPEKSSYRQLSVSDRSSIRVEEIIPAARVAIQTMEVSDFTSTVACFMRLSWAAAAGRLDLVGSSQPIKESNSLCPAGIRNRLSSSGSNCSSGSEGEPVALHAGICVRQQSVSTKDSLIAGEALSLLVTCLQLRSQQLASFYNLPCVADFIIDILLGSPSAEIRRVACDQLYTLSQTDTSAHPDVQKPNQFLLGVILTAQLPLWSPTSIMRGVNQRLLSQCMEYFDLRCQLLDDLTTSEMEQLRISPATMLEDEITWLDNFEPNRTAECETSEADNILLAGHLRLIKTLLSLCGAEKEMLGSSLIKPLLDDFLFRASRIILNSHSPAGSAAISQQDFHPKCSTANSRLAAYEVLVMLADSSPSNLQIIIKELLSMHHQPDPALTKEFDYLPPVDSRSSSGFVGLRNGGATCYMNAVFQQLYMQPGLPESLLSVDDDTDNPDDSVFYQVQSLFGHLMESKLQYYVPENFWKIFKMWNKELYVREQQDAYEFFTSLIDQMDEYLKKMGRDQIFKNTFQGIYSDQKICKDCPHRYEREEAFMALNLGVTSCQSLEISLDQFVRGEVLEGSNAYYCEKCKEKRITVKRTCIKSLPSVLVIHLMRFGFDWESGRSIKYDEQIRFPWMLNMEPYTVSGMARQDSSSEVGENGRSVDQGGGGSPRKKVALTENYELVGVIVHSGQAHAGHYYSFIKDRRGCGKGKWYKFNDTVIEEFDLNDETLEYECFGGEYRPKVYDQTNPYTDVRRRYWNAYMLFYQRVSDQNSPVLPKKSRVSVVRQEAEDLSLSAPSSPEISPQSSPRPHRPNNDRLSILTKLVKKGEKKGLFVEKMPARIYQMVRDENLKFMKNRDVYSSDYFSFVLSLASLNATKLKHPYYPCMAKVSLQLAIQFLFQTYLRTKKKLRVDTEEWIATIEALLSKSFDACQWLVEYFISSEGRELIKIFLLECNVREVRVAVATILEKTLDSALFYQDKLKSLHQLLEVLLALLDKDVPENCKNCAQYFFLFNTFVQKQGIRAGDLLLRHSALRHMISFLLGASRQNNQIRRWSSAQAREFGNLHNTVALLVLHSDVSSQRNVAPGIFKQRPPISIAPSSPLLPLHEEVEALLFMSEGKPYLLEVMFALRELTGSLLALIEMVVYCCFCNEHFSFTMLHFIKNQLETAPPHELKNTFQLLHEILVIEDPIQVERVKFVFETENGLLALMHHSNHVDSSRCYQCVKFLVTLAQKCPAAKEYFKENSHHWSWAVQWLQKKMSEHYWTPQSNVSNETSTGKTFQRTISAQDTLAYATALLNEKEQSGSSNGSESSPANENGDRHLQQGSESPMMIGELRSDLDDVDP", "summary_of_the_method": "as §1"}, "USP25": {"target": "T3, USP25 (UniProt Q9UHP3)", "T3 sequence (whole entry)": "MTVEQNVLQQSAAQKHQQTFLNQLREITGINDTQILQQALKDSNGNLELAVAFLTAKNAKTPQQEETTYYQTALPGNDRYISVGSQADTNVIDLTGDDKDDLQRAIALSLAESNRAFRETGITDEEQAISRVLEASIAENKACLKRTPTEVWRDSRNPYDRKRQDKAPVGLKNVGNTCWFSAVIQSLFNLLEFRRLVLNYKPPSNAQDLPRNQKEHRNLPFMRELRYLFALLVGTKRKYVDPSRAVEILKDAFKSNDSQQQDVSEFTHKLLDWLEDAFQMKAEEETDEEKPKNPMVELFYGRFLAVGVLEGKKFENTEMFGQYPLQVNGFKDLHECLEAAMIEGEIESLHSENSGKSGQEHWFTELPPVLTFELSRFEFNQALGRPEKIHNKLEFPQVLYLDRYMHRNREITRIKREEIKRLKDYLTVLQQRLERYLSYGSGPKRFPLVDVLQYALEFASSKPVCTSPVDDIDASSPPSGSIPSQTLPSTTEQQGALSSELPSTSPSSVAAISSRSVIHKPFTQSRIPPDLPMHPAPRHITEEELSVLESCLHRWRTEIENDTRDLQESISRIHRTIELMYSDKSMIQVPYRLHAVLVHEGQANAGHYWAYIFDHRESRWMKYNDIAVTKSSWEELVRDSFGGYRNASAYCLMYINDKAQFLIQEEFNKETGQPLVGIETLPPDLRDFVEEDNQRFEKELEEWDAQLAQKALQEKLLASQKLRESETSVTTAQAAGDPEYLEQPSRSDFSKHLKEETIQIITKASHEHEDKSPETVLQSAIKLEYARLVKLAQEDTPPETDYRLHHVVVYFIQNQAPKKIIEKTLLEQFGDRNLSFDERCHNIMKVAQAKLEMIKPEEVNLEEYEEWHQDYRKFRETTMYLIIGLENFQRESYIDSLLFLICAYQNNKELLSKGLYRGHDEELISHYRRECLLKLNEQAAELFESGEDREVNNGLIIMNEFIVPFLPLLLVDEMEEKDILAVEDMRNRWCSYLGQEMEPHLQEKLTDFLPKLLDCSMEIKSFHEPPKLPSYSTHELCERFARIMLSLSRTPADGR", "summary_of_the_method": "as §1"}, "USP28": {"target": "T4, USP28 (UniProt Q96RU2)", "T4 sequence (whole entry)": "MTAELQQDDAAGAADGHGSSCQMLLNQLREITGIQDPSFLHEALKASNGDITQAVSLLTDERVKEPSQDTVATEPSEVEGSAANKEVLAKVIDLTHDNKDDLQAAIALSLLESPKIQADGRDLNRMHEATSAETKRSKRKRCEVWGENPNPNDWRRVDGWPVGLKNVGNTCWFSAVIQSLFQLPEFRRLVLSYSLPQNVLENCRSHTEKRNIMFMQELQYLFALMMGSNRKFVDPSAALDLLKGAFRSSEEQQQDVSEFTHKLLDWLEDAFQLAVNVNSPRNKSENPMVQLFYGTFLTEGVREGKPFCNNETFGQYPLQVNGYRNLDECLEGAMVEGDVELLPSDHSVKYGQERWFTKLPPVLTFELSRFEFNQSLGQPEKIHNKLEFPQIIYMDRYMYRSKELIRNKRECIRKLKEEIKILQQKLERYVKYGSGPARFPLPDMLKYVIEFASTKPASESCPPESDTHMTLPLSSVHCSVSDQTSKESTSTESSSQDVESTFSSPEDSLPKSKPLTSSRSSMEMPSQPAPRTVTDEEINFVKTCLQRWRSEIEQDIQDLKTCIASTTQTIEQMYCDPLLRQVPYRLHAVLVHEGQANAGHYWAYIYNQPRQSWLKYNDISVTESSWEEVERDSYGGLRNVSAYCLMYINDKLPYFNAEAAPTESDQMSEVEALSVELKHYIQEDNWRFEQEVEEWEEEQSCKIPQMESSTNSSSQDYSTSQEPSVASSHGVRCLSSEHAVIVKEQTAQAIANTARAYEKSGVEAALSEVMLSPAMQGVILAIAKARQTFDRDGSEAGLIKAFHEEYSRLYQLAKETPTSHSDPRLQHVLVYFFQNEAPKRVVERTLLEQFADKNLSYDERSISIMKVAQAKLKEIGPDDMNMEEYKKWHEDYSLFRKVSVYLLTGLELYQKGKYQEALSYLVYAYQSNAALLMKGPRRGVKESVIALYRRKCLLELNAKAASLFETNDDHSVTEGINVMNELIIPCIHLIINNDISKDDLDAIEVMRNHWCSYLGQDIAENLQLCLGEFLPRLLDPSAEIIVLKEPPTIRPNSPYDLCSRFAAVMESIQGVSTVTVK", "summary_of_the_method": "as §1"}},
  "note": "A number with no mark means an inactive call.",
  "data": [
    {"smiles": "O=C(CCl)N1CCc2nc[nH]c2C1c1ccc(Cl)cc1", "note": "(stereo not given)", "values": [
      {"measurement": "log2 ratio of Biotin-Ahx-Ub-VS probe labelling", "setting": "USP19", "result": -0.509},
      {"measurement": "log2 ratio of Biotin-Ahx-Ub-VS probe labelling", "setting": "USP22", "result": 0.00421},
      {"measurement": "log2 ratio of Biotin-Ahx-Ub-VS probe labelling", "setting": "USP24", "result": "-1.47 (active)"},
      {"measurement": "log2 ratio of Biotin-Ahx-Ub-VS probe labelling", "setting": "USP25", "result": -0.591},
      {"measurement": "log2 ratio of Biotin-Ahx-Ub-VS probe labelling", "setting": "USP28", "result": -0.738}
    ]}
  ]
}
